Sampled rows, rich in hits. Any-hit rate of the full collection: about 28%.
CYP2C9 inh: human CYP2C9 inhibition. P11712. CYP2C9 Supersomes, luciferin-H conversion, luminescence. 96,000 tested, 20% active. inhibition, % at 5 µM;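 active = blocking of liver enzyme CYP2C9 beyond about 50% at 5 µM, limit read from the data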
Target sequence (P11712 whole entry, looked up): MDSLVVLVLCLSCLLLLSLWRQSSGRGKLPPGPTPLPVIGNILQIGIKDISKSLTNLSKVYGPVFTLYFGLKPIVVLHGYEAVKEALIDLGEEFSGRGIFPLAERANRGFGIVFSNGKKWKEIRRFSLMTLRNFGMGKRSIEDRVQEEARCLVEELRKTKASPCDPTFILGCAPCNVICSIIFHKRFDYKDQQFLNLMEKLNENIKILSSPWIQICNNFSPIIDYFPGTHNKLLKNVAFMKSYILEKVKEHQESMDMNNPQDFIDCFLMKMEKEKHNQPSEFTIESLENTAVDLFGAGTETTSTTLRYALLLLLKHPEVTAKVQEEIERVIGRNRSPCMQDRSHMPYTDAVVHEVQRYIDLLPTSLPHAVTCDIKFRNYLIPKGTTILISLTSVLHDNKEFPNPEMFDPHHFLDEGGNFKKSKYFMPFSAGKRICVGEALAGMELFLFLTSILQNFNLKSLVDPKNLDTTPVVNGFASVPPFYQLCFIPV
CYP2C19 inh: blocks human cytochrome P450 2C19; P33261; CYP2C19 Supersomes, luciferin-H EGE luminescence, 30 min; inhibition, % at 5 µM; 96,000 tested, 21% active; AID 778;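 active = CYP2C19 inhibition above a set limit at 5 µM in the primary screen, cut at about 50% in these data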;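 note: plate controls were negative control wells for no effect and 2.5 mM tranylcypromine positive control for full effect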
CYP2C19 activ: increases human CYP2C19 enzyme activity | recombinant CYP2C19, luciferin-H EGE luminescence; stronger effect = higher value; 0 = fully inhibited enzyme, 1 = untreated enzyme | activation factor at 5 µM | 96,000 tested, under 10 active;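 active = activation factor of at least 2 at 5 µM in the primary screen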;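 note: 0 = wells with 2.5 mM tranylcypromine and 1 = vehicle-only wells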
Pyk2 oligo antag: blocks oligomerization of human Pyk2 in cells; z-score (the deposit names both 25 µM and 10 µM); Q293 cells, Pyk2 FERM NanoBiT luminescence; stronger effect = lower value; 99,000 tested, 0.83% active; Q14289;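 active = Z-score of -3 or lower, scaled per plate to the spread of control and sample wells; inactive = z-score above -3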;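 note: negative z-score means lost luminescence so less FERM oligomerization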
CYP2C9 act: increases human cytochrome P450 2C9 activity. P11712. activation factor at 5 µM. 96,000 tested, 1.4% active. AID 1024. recombinant CYP2C9, luciferin-H conversion, luminescence; stronger effect = higher value; factor 1 = untreated enzyme, 0 = blocked;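 active = activation factor of 2 or more for CYP2C9 at a 5 µM dose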;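 note: 0 = sulfaphenazole-blocked wells and 1 = vehicle-only wells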
* = called active by the depositor; nt = no result given.

SMILES | CYP2C9 inh | CYP2C19 inh | CYP2C19 activ | Pyk2 oligo antag | CYP2C9 act
CCCCn1nc(C(=O)N[C@@H](CCSC)c2nc3ccccc3[nH]2)c2ccccc2c1=O | 90* | 62* | 0.4 | -1.9 | 0.1
CCOC(=O)Cc1nnc2c(Nc3ccc(Cl)cc3)nc3nonc3n12 | 16 | 2 | 1 | -1.1 | 0.8
COc1cccc(NC(=O)N2CCN(c3cccc(C)c3C)CC2)c1 | -102 | 18 | 0.8 | -0.62 | 2*
CC(C)CCNC(=O)C(c1cccnc1)N(Cc1ccccc1)C(=O)Cn1nnc2ccccc21 (stereo not drawn) | nt | nt | nt | -1.3 | nt
CCOC(=O)N1CCN(Cc2ccccc2Cl)CC1 | 26 | -3 | 1 | 0.24 | 0.7
Fc1ccc(NCc2nnc(SCc3nnc(-c4ccccc4)o3)n2CC2CCCO2)cc1 (stereo not drawn) | 33 | 41 | 0.6 | -0.09 | 0.7
COc1cccc(NC(=O)CSc2nnc(-c3cc(C)n(-c4ccccc4)c3C)o2)c1 | 78* | 50 | 0.5 | -0.07 | 0.2
Cc1cc(-c2c(C)[nH]n(-c3ccc(Cl)cc3)c2=O)n(-c2ccccc2)n1 | 91* | 8 | 0.9 | -0.34 | 0.1
CCN(CC)C(=O)CSc1nc2ncc(Cl)cc2[nH]1 | 42 | 52* | 0.5 | -0.1 | 0.6
Cc1cnn(-c2ccc3nnc(-c4ccc(Br)cc4)n3n2)c1 | 14 | 0 | 1 | 0.18 | 0.9
Cc1cccc(N2CCN(C(=O)Cn3c(=O)[nH]c4ccsc4c3=O)CC2C)c1 (stereo not drawn) | 37 | 59* | 0.4 | -0.33 | 0.6
CN(Cc1ccccc1)C(=O)COC(=O)c1cc(-c2ccc(Cl)s2)nc2ccccc12 | 88* | 56* | 0.4 | -0.18 | 0.1
CCOC(=O)/C=C1\SCC(=O)N1CCOc1cccc(Br)c1 | 80* | 82* | 0.2 | -0.9 | 0.2
CCN(CC)CC(O)COc1ccccc1C(=O)CCc1ccccc1 (stereo not drawn) | 28 | 60* | 0.4 | 0.63 | 0.7
O=C(NC1CCCCC1)N1CCC(n2c(=O)[nH]c3ccccc32)CC1 | -16 | 0 | 1 | nt | 1.2
COc1cccc(Nc2nc(-c3sc(NC(=O)c4ccco4)nc3C)cs2)c1 | 72* | 47 | 0.5 | nt | 0.3
COc1cccc(NC(=O)CSc2nnc(C)s2)c1 | 15 | 26 | 0.7 | 0.18 | 0.8
COC(=O)c1cn(Nc2ncc(C(F)(F)F)cc2Cl)c(=O)c2ccccc12 | 35 | 52* | 0.5 | -0.54 | 0.7
COc1ccc(NC(=O)C2CSC3c4ccccc4C(=O)N23)cc1 (stereo not drawn) | 60* | 70* | 0.3 | 0.4 | 0.4
COCC(=O)NCCc1nc2ccccc2[nH]1 | 5 | 0 | 1 | nt | 0.9
Cc1cc(C(F)F)n2ncc(C(=O)NCCc3ccc(Cl)cc3)c2n1 | 39 | 85* | 0.2 | 0.45 | 0.6
CCN1CCN(C(=S)c2ccc(OCC(=O)N3CCOCC3)cc2)CC1 | -1 | 6 | 0.9 | -0.05 | 1
N#CC1=C(N)Oc2n[nH]c(-c3cccs3)c2C1c1cccnc1 (stereo not drawn) | 69* | 70* | 0.3 | 1.6 | 0.3
Cc1ccc(S(=O)(=O)N2CCN=C2c2ccccc2)cc1C | nt | nt | nt | 0.02 | nt
Cc1ccc(OCCn2c(=O)cnc3ccccc32)cc1 | nt | nt | nt | 0.58 | nt
SMILES | CYP2C9 inh | CYP2C19 inh | CYP2C19 activ | Pyk2 oligo antag | CYP2C9 act
Cc1cc(-c2csc(N)n2)c(C)n1CCC(C)C | 81* | 95* | 0 | 0.31 | 0.2
CC(C)CNC1=CC(=O)CC(c2ccco2)C1 (stereo not drawn) | 22 | 55* | 0.4 | -0.29 | 0.8
CCC(C)NS(=O)(=O)c1ccc(OC)c(Cl)c1Cl (stereo not drawn) | -36 | 70* | 0.3 | 0.39 | 1.4
CC(C)NC(=O)CCS(=O)(=O)c1ccc(Br)s1 | 7 | 38 | 0.6 | 0.64 | 0.9
O=S(=O)(Nc1ccc(Cc2ccncc2)cc1)N1CCCC1 | 97* | 100* | 0 | -0.29 | 0
Cc1nc2ccc(C(=O)OCc3ccccc3Br)cc2nc1C | -32 | 16 | 0.8 | 0.13 | 1.3
COC(=O)c1[nH]c2cc(C)ccc2c1NC(=O)CN1CCc2cc(OC)c(OC)cc2C1 | 49 | 51* | 0.5 | -0.22 | 0.5
Cc1cc(C)nc(SCc2nc3ncccn3c2Br)n1 | -18 | -1 | 1 | 0.07 | 1.2
O=S(=O)(Nc1ccc(S(=O)(=O)N2CCCCCC2)cc1)c1cccs1 | 91* | -18 | 1.2 | -1.3 | 0.1
Cc1cc(C(=O)NCc2cccnc2)n(-c2ccccc2)n1 | 20 | 60* | 0.4 | nt | 0.8
CCC(=O)c1cn(CC(=O)NCc2cccnc2)c2ccccc12 | 91* | 86* | 0.1 | 0.11 | 0.1
COc1cccc(C2CC(c3cccc(Br)c3)n3ncnc3N2)c1 (stereo not drawn) | 37 | 64* | 0.4 | nt | 0.6
Cc1cc(NC(=O)CSc2nnc(C3COc4ccccc4O3)o2)no1 (stereo not drawn) | 47 | 49 | 0.5 | -0.4 | 0.5
Cc1ccc(C(=O)C2CCN(CC(=O)Nc3ccc(N(C)C)cc3)CC2)cc1 | 39 | 15 | 0.8 | -0.23 | 0.6
O=C(c1ccc2c(c1)OCCO2)N1CCCCC1 | -2 | 12 | 0.9 | 1.2 | 1
CC(Sc1nc(-c2ccccc2)cc(C(F)(F)F)n1)C(=O)NCc1ccco1 (stereo not drawn) | -57 | -2 | 1 | -0.17 | 1.6
Cn1cc(SCC(=O)Nc2nc3ccccc3s2)c2ccccc21 | -29 | -20 | 1.2 | -0.08 | 1.3
COc1ccc(NC(=O)CSc2nnc(-c3ccccc3C)n2N)cc1OC | 20 | -3 | 1 | 0.59 | 0.8
Cc1cc(N2CCCCC2)n2nc(C)c(-c3ccccc3)c2n1 | 39 | 16 | 0.8 | -0.34 | 0.6
COc1ccc(S(=O)(=O)N2CCN(C(=O)c3cccc(Cl)c3)CC2)cc1 | 15 | 39 | 0.6 | 0.05 | 0.9
Cc1ccc(NCc2nnc(SCC(=O)NCc3ccco3)n2CC2CCCO2)cc1Cl (stereo not drawn) | 56* | 41 | 0.6 | -0.27 | 0.4
CN1C(=O)CC(N2CCN(c3ccccc3)CC2)C1=O (stereo not drawn) | nt | nt | nt | 0.32 | nt
COC(=O)CSc1n[nH]c(-c2ccncc2)n1 | 65* | 61* | 0.4 | -1 | 0.4
O=C(COc1ccc2ccccc2c1Br)Nn1cnnc1 | 85* | 98* | 0 | 0.81 | 0.2
CCn1c(SCC(=O)c2ccccc2)nnc1-c1cnccn1 | -18 | 54* | 0.5 | 0.46 | 1.2
O=C(OCCN1C(=O)c2ccccc2C1=O)c1ccco1 | nt | nt | nt | 0.58 | nt
Cc1ccc(C)c(N(C(=O)Cn2nnc(-c3cccs3)n2)C(C(=O)NC2CC2)c2ccc(C)o2)c1 (stereo not drawn) | 22 | 48 | 0.5 | -4.3* | 0.8
CCN1C(=O)/C(=C/c2ccc(C)s2)NC1=S | 59* | 38 | 0.6 | -0.22 | 0.4
COc1ccc(-c2nnc(SCC(=O)NCc3ccco3)n2C)cc1 | 7 | 0 | 1 | 0.71 | 0.9
O=C(O)COc1cccc2ccccc12 | 11 | -1 | 1 | 0.91 | 0.9
